{"source": "PubChem BioAssay AID1063", "about": "(University of Pittsburgh Molecular Library Screening Center, 2008)", "note": "The campaign covered roughly 200,000 compounds. About 18,000 (9%) were called active. Rule as the data show it: active = inhibition above about 50%; inactive = the rest. The full list was thinned out, with actives kept by preference.", "data": [{"experiment": "Leishmania major promastigote growth inhibition, primary screen (AID 1063);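 also: promastigotes grown with compound for 44 hours at 28 °C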", "conditions": "Leishmania major promastigotes, resazurin fluorescence viability; at 10 µM; active compounds read high", "values": [{"smiles": "O=C(NCc1ccco1)c1nn2cccnc2c1Cl", "inhibition": "-2.79% (inactive)"}, {"smiles": "C=C(C)c1cccc(C(C)(C)NC(=O)NCCN(CC)CC)c1", "inhibition": "4.54% (inactive)"}, {"smiles": "CCN1CCN(C(=O)CCN2C(=O)c3ccccc3C2=O)CC1", "inhibition": "4.9% (inactive)"}, {"smiles": "O=C(Cn1c(-c2ccccn2)nc2ccccc21)NCCN1CCOCC1", "inhibition": "-2.96% (inactive)"}, {"smiles": "O=C(COc1ccc(-c2ccccc2)cc1)NN=C1CCCC1", "inhibition": "-3.72% (inactive)"}, {"smiles": "CN(C)CCCNC(=S)NCc1ccc(Cl)cc1", "inhibition": "-5.52% (inactive)"}, {"smiles": "CCOC(=O)C1CCN(C(c2cc3cc(C)cc(C)c3[nH]c2=O)c2nnnn2C2CCCCC2)CC1", "note": "(stereo unspecified)", "inhibition": "88.6% (active)"}, {"smiles": "Cc1ccc2nsnc2c1S(=O)(=O)N1CCCC1C(=O)O", "note": "(stereo unspecified)", "inhibition": "-8.56% (inactive)"}, {"smiles": "O=C1CCN(C(=S)NCCc2ccccc2)CC1", "inhibition": "-11.3% (inactive)"}, {"smiles": "O=C(NCCCN1CCOCC1)c1ccc(N2CCCC2)c([N+](=O)[O-])c1", "inhibition": "-1.2% (inactive)"}, {"smiles": "Cc1ccccc1Nc1scc(-c2ccc(Br)cc2)[n+]1-c1ccccc1C", "inhibition": "31% (inactive)"}, {"smiles": "CN(CC#CCC(c1ccccc1)c1ccccc1)C(C)(C)C", "inhibition": "100% (active)"}, {"smiles": "CC(=O)Nc1ccc(Nc2c3ccccc3nc3ccccc23)cc1", "inhibition": "101% (active)"}, {"smiles": "OC(COc1ccc2ccccc2c1)Cn1cncn1", "note": "(stereo unspecified)", "inhibition": "-2.08% (inactive)"}, {"smiles": "Cc1cccc(C(=O)NNC(=O)c2cccc([N+](=O)[O-])c2)c1", "inhibition": "4.56% (inactive)"}, {"smiles": "CO/N=C/c1cn(-c2ccc(Cl)cc2)nn1", "inhibition": "-1.77% (inactive)"}, {"smiles": "Cc1ccc2[nH]c(C)c(CCNC(=O)NC3CCCCC3)c2c1", "inhibition": "5.48% (inactive)"}, {"smiles": "Cc1cccc(C)c1N1CCN(S(=O)(=O)N2CCCCC2)CC1", "inhibition": "15.9% (inactive)"}, {"smiles": "CN(/C(=N/S(=O)(=O)c1cccs1)c1ccccc1)c1ccc(O)cc1", "inhibition": "7.12% (inactive)"}, {"smiles": "CCOC(=O)Cn1nnnc1C", "inhibition": "-3.4% (inactive)"}, {"smiles": "Cn1c(=O)n(C)c2cc(S(=O)(=O)N3CCCc4ccccc43)ccc21", "inhibition": "47.6% (inactive)"}, {"smiles": "CC(C)c1ccc(/C=C/C(=O)NNC(=O)c2cccnc2)cc1", "inhibition": "-0.93% (inactive)"}, {"smiles": "CC(=O)NC(Cc1ccc(F)c(F)c1)C(=O)NC1CCN(C(=O)c2ccc(C)cc2)CC1", "note": "(stereo unspecified)", "inhibition": "-6.89% (inactive)"}, {"smiles": "CC(O)c1nc2ccccc2n1Cc1ccc([N+](=O)[O-])cc1", "note": "(stereo unspecified)", "inhibition": "-2.56% (inactive)"}, {"smiles": "CC(=O)Nc1cccc(C(=O)Nc2nc(C)cs2)c1", "inhibition": "11.8% (inactive)"}, {"smiles": "COCCCNCCOCCOc1ccc(Cl)cc1Br", "inhibition": "91.2% (active)"}]}]}
